# According to PubChem BioAssay (EPA / NIEHS):
# Calls of active or inactive are those of the source. Rule for the calls: active = hit-call score of the fitted dose curve at least 0.9, where 1 is the maximum; inactive = score below 0.9.
# Experiment: ATG_RORE_CIS: Attagene CIS-FACTORIAL HepG2 Assay for human RAR-related Orphan Receptor Element (RORE) (AID 2282959)
# Conditions: HepG2 Attagene cis-factorial RORE reporter, mRNA; actives raise or lower the signal
# Description: ATG_CIS is a cell-based, multiplexed-readout assay that uses HepG2, a human liver cell line, with measurements taken at 24 hours after chemical dosing in a 24-well plate.ATG_RORE_CIS is one of 52 assay component(s) measured or calculated from the ATG_CIS assay. It is designed to make measurements of mRNA induction, a form of inducible reporter, as detected with fluorescence intensity signals by Reverse transcription polymerase chain reaction (RT-PCR) and Capillary electrophoresis technology.Data from the assay component ATG_RORE_CIS was analyzed into 1 assay endpoint. This assay endpoint, ATG_RORE_CIS, was analyzed with bidirectional fitting relative to DMSO as the negative control and baseline of activity. Using a type of inducible reporter, measures of mRNA for gain or loss-of-signal activity can be used to understand the reporter gene at the transcription factor-level as they relate to the gene RORA and RORB and RORC. Furthermore, this assay endpoint can be referred to as a primary readout, because this assay has produced multiple assay endpoints where this one serves a reporter gene function. To generalize the intended target to other relatable targets, this assay endpoint is annotated to the nuclear receptor intended target family, where the subfamily is orphan.
# Human liver HepG2 cells are transiently transfected with multiple reporter transcription units (MRTUs) in 6-well plates using FuGene 6 reagent (Roche; 3 ml FuGene/1 mg DNA). The MRTU constructs are regulated by a cis-regulating element (promoter). […] A major difference between the CIS and TRANS system is that in CIS activities of endogenous TFs are measured, whereas the TRANS assay evaluates changes in activities of exogenous, chimeric NR-Gal4 proteins. […] At the end of 24 hour incubation, total RNA was isolated using TriZol reagent (Invitrogen). The isolated RNA is then reverse-transcribed using oligo(dT) primer and Mo-MLV reverse transcriptase (Invitrogen) with DNAse I (Ambion) treatment for 30 min. The one-tenth of the produced cDNA was amplified by PCR using Taq DNA polymerase (Invitrogen) and two reporter sequence-specific primers. The PCR products were fluorescently labeled by primer extension with 6-arboxyfluorescein (6-FAM) 5'-labeled reporter sequence-specific primer (2 min at 95 C, 20 s at 68 C and 10 min at 72 C) and these products were digested with 5U of HpaI (New England Biolabs) for 2h at 37 C. The fragments were purified using Qiaquick PCR columns (Qiagen), analyzed on an ABI 3130xL genetic analyzer (Applied Biosystems) with peak positions identified by using a set of X-rhodamine (ROX)-labeled MapMarker1000 molecular weight standards (BioVentures). The raw capillary electrophoresis data was processed using Attagraph software (Attagene).
Structure (SMILES),outcome,AC50
FC(F)(F)C(=NOCC1OCCO1)c1ccc(Cl)cc1,inactive,
CC(C)CC(O)Cc1ccccc1 (stereo not given),inactive,
COCC(C)N (stereo not given),inactive,
CC1OC1C1CCC2(C)OC2C1 (stereo not given),inactive,
CCCCCCCCCCc1ccccc1,inactive,
CCCOCCOCCOCCO,inactive,
O=C1CCCC(=O)O1,inactive,
CCCCCc1ccc(Cl)cc1,inactive,
CC(C)(C)C(=O)C=Cc1ccc(Cl)cc1,inactive,
CCOC(=O)N1CCC(=C2c3ccc(Cl)cc3CCc3cccnc32)CC1,,3.42 µM (active)
CC1=NC(C)OC1C (stereo not given),inactive,
CC(=O)c1ccc2c(c1)CCCC2,inactive,
C[C@]12C=CC(=O)C=C1CC[C@@H]1[C@@H]2[C@@H](O)C[C@@]2(C)[C@H]1CC[C@]2(O)C(=O)CO,inactive,
CCCCCCOC(=O)C(C)CC (stereo not given),inactive,
CCCCNc1ccc(NCCCC)c2c1C(=O)c1ccccc1C2=O,inactive,
CC(=O)Nc1ccc2c(c1)Cc1cc(NC(C)=O)ccc1-2,inactive,
CCC(C)OC(=O)c1ccc(O)cc1 (stereo not given),inactive,
Cc1ccc(N)c([N+](=O)[O-])c1,inactive,
C=CC(=O)NC(C)(C)CS(=O)(=O)O,inactive,
CC(C)(Oc1ccc(C2CC2(Cl)Cl)cc1)C(=O)O (stereo not given),inactive,

Structure (SMILES),outcome,AC50
CC(C)=CCC[C@H](C)CCO,inactive,
CCCCOCCOC(=O)COc1nc(Cl)c(Cl)cc1Cl,inactive,
C[Si](C)O[Si](C)(C)O[Si](C)(C)O[Si](C)C,inactive,
O=c1n(CCO)c(=O)n(CCO)c(=O)n1CCO,inactive,
CC1=Nc2ccc3ccccc3c2C1(C)C,inactive,
CC(=O)OCC(C)OC(C)=O (stereo not given),inactive,
C=C(C)[C@@H]1CCC2=CCC[C@@H](C)[C@]2(C)C1,inactive,
O=C1CC2CC1C1CCCC21 (stereo not given),inactive,
O=C1CCCC1,inactive,
CO[Si](OC)(OC)c1ccccc1,inactive,
CC(=O)OC(C)C,inactive,
CCN(CCO)c1cccc(C)c1,inactive,
CN1C(=O)N(C)C(O)C1O (stereo not given),inactive,
COC(=O)c1sccc1S(N)(=O)=O,inactive,
O=C1CCCN1CCO,inactive,
O=C(Oc1ccccc1)c1ccc2ccccc2c1O,,34.3 µM (active)
CCCCCCC(O)CO (stereo not given),inactive,
CC(C)(C)c1n[nH]c(=O)n(N)c1=O,inactive,
CC1(C)O[C@@H]2C[C@H]3[C@@H]4C[C@H](F)C5=CC(=O)CC[C@]5(C)[C@H]4[C@@H](O)C[C@]3(C)[C@]2(C(=O)CO)O1,inactive,
CCCCC(CC)COC(=O)c1ccccc1 (stereo not given),inactive,
